Source: PubChem (National Center for Advancing Translational Sciences (NCATS))
IL-1B inflam inh = blocks inflammasome-driven IL-1 beta release; THP-1 LPS/ATP IL-1B secretion, AlphaLISA, 16 h; stronger effect = lower value; activity change, % at 57.5 µM; 4.7% of 360,000 active; AID 743279; in the data active means activity change below about -50%; inconclusive means mostly about -30% to -49%
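Secreted IL-1B measured by AlphaLISA bead assay after 16 h compound exposure of THP-1 cells; compounds (final up to 57.5 uM) added 1 h before LPS (250 ng/mL) and ATP (1.25 mM) stimulation; lower signal means less secretion.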
RORg inh = blocks mouse ROR gamma transcriptional activity. P51450. Drosophila S2 Gal4-RORgamma UAS-luciferase reporter, 20 h. Potency, µM (series often up to 53.6 µM), most hits filed as inhibitors. 5.4% of 310,000 active; further: nearly all actives have a fitted effect of over 60% in size
Target sequence (P51450 whole entry, looked up, the tested form may be a part): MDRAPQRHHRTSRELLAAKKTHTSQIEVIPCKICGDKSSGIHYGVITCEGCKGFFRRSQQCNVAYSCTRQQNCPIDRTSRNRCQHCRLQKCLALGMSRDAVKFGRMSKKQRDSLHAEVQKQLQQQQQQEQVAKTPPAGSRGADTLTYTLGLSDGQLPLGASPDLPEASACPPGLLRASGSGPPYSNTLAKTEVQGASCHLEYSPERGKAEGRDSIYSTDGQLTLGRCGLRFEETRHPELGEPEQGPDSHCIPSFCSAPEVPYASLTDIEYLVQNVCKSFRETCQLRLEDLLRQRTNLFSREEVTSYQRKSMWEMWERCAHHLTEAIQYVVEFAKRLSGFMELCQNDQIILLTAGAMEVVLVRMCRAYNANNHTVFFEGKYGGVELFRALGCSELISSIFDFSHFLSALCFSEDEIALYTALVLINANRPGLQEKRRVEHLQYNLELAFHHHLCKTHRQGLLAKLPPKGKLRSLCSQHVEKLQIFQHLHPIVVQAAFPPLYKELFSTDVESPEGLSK
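Read-out: Photinus luciferase luminescence; inhibitors lower reporter signal. Insect Schneider cells with Gal4-ROR gamma fusion under metallothionein promoter, UAS reporter; 700 uM final copper sulfate induction, 20 hr, ambient temperature.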
Gal4-VP16 FLuc = inhibits Gal4-VP16 luciferase reporter, ROR gamma counter-screen | Potency, µM (titrated, usually from 53.6 µM), hits mostly inhibitors | AID 2546 | 3.5% of 310,000 active | Drosophila S2 Gal4-VP16 UAS-luciferase, luminescence, 20 h;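 further: Gal4-VP16 expression switched on by copper sulfate through the metallothionein promoter; nearly all actives have a fitted effect of over 50% in size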
ELG1 repair inh = inhibitors of ELG1-dependent DNA repair in HEK293T cells. HEK293T ELG1-luciferase reporter, luminescence, 16 h; DNA damage induced by 5-fluorouridine. Potency, µM (titrated, usually from 46.1 µM), most hits filed as inhibitors. 2.3% of 330,000 active. AID 504467; further: nearly all actives have a fitted effect of over 55% in size
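Cells (2,000 per well) received 5-fluorouridine plus test compound or DMSO and were incubated 16 hr at 37 °C, 5% CO2. Luciferase activity was read by luminescence 30 min after ONE-Glo addition; signal suppression marked inhibition of damage-induced ELG1 function.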
TDP1 cell noCPT = qHTS for Inhibitors of human tyrosyl-DNA phosphodiesterase 1 (TDP1): qHTS in cells in absence of CPT. DT40 Tdp1-/- hTDP1 cells, no CPT, ATP luminescence, 48 h. Potency, µM (doses to about 46.2 µM), actives largely listed as inhibitors. 15% of 420,000 active; further: nearly all actives have a fitted effect of over 55% in size
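DT40 Tdp1-/-;hTDP1 cells, no CPT (DMSO vehicle only), 400 cells/well; compounds pin-transferred; ≥48 hr, 37 °C; CellTiter-Glo 30 min RT dark, luminescence read.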
DT40 TDP1 CPT = growth inhibition of DT40 Tdp1-/-;hTDP1 cells with camptothecin (screen for TDP1 inhibitors) | chicken DT40 Tdp1-/-;hTDP1 cells + 20 nM CPT, ATP luminescence, 48 h | Potency, µM (titrated, usually from 46.2 µM), actives largely listed as inhibitors | 12% of 420,000 active; further: nearly all actives have a fitted effect of over 55% in size
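Cell growth measured by CellTiter-Glo luminescence after a minimum 48 h, 37 C compound exposure with 20 nM CPT in Tdp1-knockout DT40 cells stably expressing hTDP1, seeded 400/well; qHTS titration format.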
Hits are given with their value; 0 = inactive; ? = inconclusive; - = no result shown; [ ] = remark or other dose. A selection: hits, their analogues and other compounds. The true share with any hit is near 21%. Unless noted, the call rests on the fitted dose curve; in most records, active means well fitted curve in the direction sought with a large enough effect; inconclusive means small, poorly fitted or top-dose-only effect, or another doubt; inactive means no such curve, though single readings can be large; an effect the other way counts as inactive or inconclusive.

SMILES | IL-1B inflam inh | RORg inh | Gal4-VP16 FLuc | ELG1 repair inh | TDP1 cell noCPT | DT40 TDP1 CPT
CCCCCCCCCCCCCCCC[n+]1ccc(/C=C/c2c(C)[nH]c3ccccc23)cc1 | - | - | - | - | 0.398µM | 1µM
N#C/C(=C/C1=C(N2CCOCC2)C(=C/c2ccc(Cl)cc2Cl)/CC1)C(=O)Nc1ccccc1F | 0 | - | - | - | 10µM | ?
CCn1c2ccccc2c2cc(/C=N/n3c(-c4cc(C)[nH]n4)n[nH]c3=S)ccc21 | 0 | 0 | ? | ? | ? | 20.6µM
CC(C)(C)NC(=O)c1cc(-c2ccccc2)n[nH]1 | 0 | 0 | 0 | 0 | 0 | 0
C=CCn1cc(CN2CCC(C(=O)Nc3ccc(Oc4cccnc4)cc3)CC2)c(C)n1 | 0 | 0 | 0 | 0 | 0 | 0
O=C(Nc1cc(Cl)cc(Cl)c1)c1ccc(F)c(S(=O)(=O)N2CCc3ccccc32)c1 | - | - | - | - | 9.2µM | 5.8µM
CC1CCCCN1C(=O)C1CCN(c2nc(-c3ccccc3)nc3c2CCC3)CC1 (stereo unspecified) | 0 | 0 | 0 | ? | 14.6µM | 20.6µM
Cc1cccc(C2CC(c3ccc(Cl)cc3)Nc3nc(N)nn32)c1 (stereo unspecified) | 0 | 0 | 0 | 0 | ? | ?
COc1cccc2c1C(CCCC(=O)O)CCC2 (stereo unspecified) | 0 | - | - | - | ? | 0
CCOC(=O)Nc1ccc2nc(N3CCCCCC3)sc2c1 | 0 | ? | 0 | ? | 2.6µM | 3.7µM
O=C(CCc1ccccc1)Nc1ccc2c(c1)C(=O)OC2 | 0 | ? | 0 | 0 | 0 | 0
Cc1cc(OCC(=O)Nc2c(C(C)C)cccc2C(C)C)no1 | 0 | - | - | - | 8.2µM | 13µM
CC(C)CNC(=O)C1Nc2ccc(OC(F)(F)F)cc2C2C=CCC12 (stereo unspecified) | 0 | - | - | - | 13µM | ?
Cc1ccccc1C1c2[nH]c3ccccc3c2C[C@H]2C(=O)N(c3ccccc3C(=O)NCCN3CCOCC3)C(=O)N12 (stereo partly specified) | 0 | 0 | 0 | ? | ? | ?
O=C(COc1ccc(Br)cc1Cl)NCCCN1CCOCC1 | 0 | 0 | 0 | 0 | 0 | 0
O=C(CCCCCNc1nc(=S)[nH]c2ccccc12)N1CCN(c2ccccn2)CC1 | - | 10µM | ? | ? | - | -
O=C(Cc1ccc2c(c1)CCCC2)Nc1ccc2ccccc2c1 | 0 | ? | 0 | ? | 0 | 0
Cc1cc(Br)ccc1NC(=O)CN(C)C(=O)Cn1c(=O)cnc2ccccc21 | 0 | 0 | 0 | 0 | 0 | 0
CC(C)CCn1cnc2c(sc3nc4c(cc32)CSC(C)(C)C4)c1=O | 0 | 0 | 0 | ? | 16µM | ?
Cc1ccccc1C(=O)N1CCC(C(=O)NC(C)c2ccc(-n3ccnc3)cc2)CC1 (stereo unspecified) | 0 | 0 | 0 | 0 | 0 | 0
COc1ccc(NS(=O)(=O)c2ccc(NS(=O)(=O)c3cccs3)cc2)cc1 | 0 | 0 | 0 | 0 | 0 | 0
NC(N)=NC1=NC(=O)C(Cc2ccccc2)S1 (stereo unspecified) | 0 | 0 | 0 | ? | 0 | 0
CCOc1ccc(CCNC(=O)COC(=O)Cn2nc(C)c([N+](=O)[O-])c2C)cc1OCC | 0 | - | - | 0 | 0 | 0
C/C(=N\NC(=O)c1ccccc1F)c1cccc(NC(=O)c2ccc(C)cc2)c1 | 0 | 0 | 0 | ? | 16µM | ?
Cn1c(N/N=C/c2c[nH]c3ccccc23)nc2ccccc21 | -98 | 1µM | 4µM | ? | ? | ?
SMILES | IL-1B inflam inh | RORg inh | Gal4-VP16 FLuc | ELG1 repair inh | TDP1 cell noCPT | DT40 TDP1 CPT
COC(=O)c1[nH]c2c(c1C)C(=O)CC(c1cccs1)C2 (stereo unspecified) | 0 | 0 | 0 | ? | 0.82µM | 0.731µM
COc1nc(-c2ccccc2)cc(C(F)(F)F)n1 | 0 | 0 | 0 | - | 0 | 0
CC(C)CCOc1cccc(OCC(=O)Nc2ccncc2)c1 | 0 | ? | 8.91µM | ? | 13µM | ?
Cc1oc(=O)c(NC(=O)c2ccccc2)cc1C(=O)c1ccccc1 | 0 | ? | 12.6µM | ? | ? | ?
Cc1ccc(C)n1-c1ccc(C(=O)NCC2CCCO2)cc1 (stereo unspecified) | ? | 0 | 0 | 0 | 12.6µM | 12.6µM
Cc1ccc2nc(-c3c[nH]c4ccccc34)c(Nc3ccccc3)n2c1 | - | - | - | - | ? | 16µM
COc1cccc(-c2csc(Nc3ccc(Oc4ccccc4)cc3)n2)c1 | 0 | - | - | - | ? | ?
CCCCCCCN(C(=O)CCl)c1ccccc1C | -106.4 | ? | ? | 0 | 14.6µM | 18.4µM
Cc1cccc(C)c1-n1nnnc1C1(C)CCC(=O)N1Cc1ccco1 (stereo unspecified) | 0 | - | - | - | 0 | 0
Cc1ccnc(SCc2cc(=O)c(OC(=O)c3ccco3)co2)n1 | 0 | 0 | 0 | 0 | 0 | 0
O=C(NCCC[N+]1=CC=N[C@H]1c1ccccc1)N1CCCc2nc(-c3ccc(Br)cc3)ccc21 | - | 0[10 µM] | 0[10 µM] | - | - | -
CCCN1CN(CCc2ccccc2)CNC1=S | 0 | 1.1µM | 1.8µM | 0 | ? | 0
Cc1onc(-c2ccccc2Cl)c1C(=O)NNC(=O)c1ccc(F)cc1 | 0 | 0 | 0 | 0 | 0 | 0
O=c1[nH]c(=S)[nH]c2n[nH]nc12 | - | - | - | - | 0 | 0
N#CC1=C(N)c2ccccc2CC12CCCCC2 | -52 | 0 | 0 | 0 | ? | ?
CCCCCCCCCCN1CCOCCOCCN(CCCCCCCCCC)CCOCCOCC1 | - | 0 | 0 | - | - | -
COc1ccc(-c2nn(-c3ccccc3)cc2C(=O)O)cc1 | 0 | 0 | 0 | 0 | 0 | 0
Cc1nn(CC2CCCCC2)c(N)c1-c1ccccc1 | 0 | ? | 11.2µM | ? | ? | ?
CCCCN(C(=O)C(C)(C)Oc1ccc(Cl)cc1)c1c(N)n(CCC)c(=O)[nH]c1=O | 0 | - | - | 0 | ? | 0
Cc1ccccc1-c1nc(CN2CCC(C(=O)NCCCN3CC(C)CC(C)C3)CC2)c(C)o1 (stereo unspecified) | 0 | 0 | 0 | 0 | ? | 23.1µM
